Values joined by “and” are separate entries in the source; they are usually repeats but may differ in a detail not shown here. Equal entries are not always repeated. The panel holds about 83,000 compounds, 20% with a hit somewhere; the sample as a whole holds those more often.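 Step 1: grow cells in 96-well plates. Step 2: add test compound at a single concentration. Step 3: incubate 48 h. Step 4: record percent growth.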 Active and inactive are the calls of the source. Rule for the calls: active = growth percent below 10; inactive = the rest.

The experiment relates to HL-60(TB) leukemia. The experiment can be described thus: NCI-60 one-dose screen, 48 h (100 = growth as untreated, 0 = no growth, -100 = all killed). The settings on record: 10 µM unless noted.
Turning to `COC1C[C@H](O[C@@H]2C[C@H](O[C@@H]3C[C@H](O[C@@H]4C(=O)c5c(cc6cc(O[C@H]7C[C@@H](O[C@H]8C[C@@H](O)[C@H](O)C(C)O8)[C@H](O)C(C)O7)c(C)c(O)c6c5O)C[C@H]4C(OC)C(=O)[C@@H](O)[C@@H](C)O)OC(C)[C@H]3O)OC(C)[C@@H]2O)OC(C)[C@@H]1O` (stereo not given in full), the growth is -0.253% (active). To `Cc1ccc2c(N/N=C\c3ccco3)cc(C)nc2n1` belongs -53.3% (active). Regarding `O=C1C2=C(C(=O)c3ccccc31)C(O)(S(=O)(=O)O)C(O)(S(=O)(=O)O)C1N=CC=CC21` (stereo not given), the growth is 28.7% (inactive) and 31.4% (inactive). `CCN(CC)CCOc1cccc2c1C(=O)c1cccc(OCCN(CC)CC)c1C2=O`: the growth was 19.7% (inactive). To `COc1ccc(COC=O)cc1` belongs 103% (inactive). To `O=C(Nc1ccc(OCc2nnc(-c3ccccc3)o2)c(F)c1)Nc1ccc(Cl)c(Cl)c1` belongs 58.5% (inactive). In the case of `COc1ccc(Cc2nc3cc(OC)c(OC)cc3c(=O)[nH]2)cc1` it was 16.4% (inactive); in that of `Nc1[nH]n2cc(-c3ccccc3)nc2c1N=Nc1ccc(S(N)(=O)=O)cc1`, 27.9% (inactive). As to `CCn1cnc(C[C@H](NC(=O)[C@@H](NC(=O)Nc2cc(C(F)(F)F)cc(C(F)(F)F)c2)C(C)(C)C)C(=O)OC)c1`, the growth is -71.5% [100 µM] (active).

On to `O=C(Nc1ccc(Oc2ccc(Nc3nc4ccccc4s3)cc2)cc1)Nc1ccc(Cl)c(Cl)c1`, for which the growth was 21.1% (inactive). Take `O=c1[nH]c(=S)[nH]c(=O)n1Cc1cccc2ccccc12`: the growth was 101% (inactive).

For `Fc1ccc(Nc2nc3nonc3nc2Nc2ccc(F)cc2)cc1`, the growth is -17.6% (active).

Regarding `COc1ccc(-c2cn(-c3cccc(C(=O)/C=C/c4ccc(O)c(OC)c4)c3)c(=O)[nH]2)cc1`, the growth is -2.62% (active).

For the compound `c1ccc(C2=NN[C@H](c3cn(-c4ccccc4)nc3-c3ccccc3)C2)cc1`, the growth is 112% (inactive). To `CC[C@]1(O)C[C@@H]2CN(Cc3c([nH]c4ccccc34)[C@@](C(=O)OC)(c3cc4c(cc3OC)N(C)[C@H]3[C@@](O)(C(=O)OC)[C@H](OC(C)=O)[C@]5(CC)[C@@H]6C[C@@H]6CN6CC[C@]43[C@@H]65)C2)C1` belongs -36.5% (active); to `O=S(=O)(c1ccc(N/N=C\c2ccccc2)cc1)c1ccc(N/N=C/c2ccccc2)cc1`, 94.8% (inactive); to `N#CCNC(=O)c1ccc(-c2ccnc(Nc3ccc(N4CCOCC4)cc3)n2)cc1`, -25.3% (active).

In the case of `O=S(=O)(O)C1(O)CCCCC1`, the growth is 87.6% (inactive). To `COc1ccccc1NC(=O)Cn1cc(CN2CCN(c3ccnc4cc(Cl)ccc34)CC2)nn1` belongs 131% (inactive). For `CCN(CC)Cc1cc2[nH]c3c4ccc(Cl)cc4ncc3c2cc1OC`, the growth is -72.1% (active) and 94.6% (inactive).

As for `COc1ccc(-c2nc3c(c(-c4ccccc4)nn3-c3ccccc3)c(-c3ccc(N4CCN(C)CC4)cc3)c2C#N)cc1`, the growth was 80.4% (inactive). To `CC(=O)Nc1ccc(C(=O)/C=C/c2ccc(N(C)C)cc2)cc1` belongs 104% (inactive). In the case of `COc1c(B(O)O)cccc1-c1nc2c(F)cc3n[nH]c(C)c3c2c2c1CCCC2` it was 6.65% (active); in that of `O=C1NCc2ccc3c(-c4cccc(Cl)c4)c[nH]c3c21`, -4.05% (active); in that of `COc1ccc(-c2nc(Nc3ccc(F)cc3)nc(Nc3ccc4c(c3)nc(C)n4Cc3ccccc3)n2)cc1`, -11.4% (active). In the case of `O=C(Nc1nc2ccc(C(=O)N3CCN(c4ccc(Cl)c(Cl)c4)CC3)cc2s1)c1ccc(NCCc2ccccc2)c([N+](=O)[O-])c1` it was 101% (inactive); in that of `COc1ccc(/C=C\c2nc3ccccc3s2)cc1OP(=O)(O)O`, -1.37% (active). Turning to `CC(=O)NC(Cc1ccccc1)C(=O)Oc1ccc2ccccc2c1` (stereo not given), the growth is 110% (inactive) and 83.4% (inactive). In the case of `CN(C)CCCn1c(=O)c2ccccc2c2cnc3[nH]ccc3c21` it was 5.9% (active); in that of `COc1ccc(S(=O)(=O)N2CCOCC2)cc1NC(=O)c1[nH]c(C)c2c1CCCCC2=O`, 99.6% (inactive) and 15% (inactive). To `O=S(=O)(Nc1ccc(F)c(Cl)c1)c1ccc(-c2cnc(C3CC3)o2)cc1` belongs 8.62% (active); to `O=C(c1ccccc1)c1ccc(Cl)c([N+](=O)[O-])c1`, 40.8% (inactive). In the case of `CCCCCCOc1ccc(C2(Cl)c3ccccc3N(C)c3ccccc32)cc1` it was 65.4% (inactive); in that of `COc1ccc(-n2nc(C(=O)Nc3ccc(F)cc3)nc2-c2cc(OC)c(OC)c(OC)c2)cc1`, 91.5% (inactive); in that of `CCOC(=O)c1cc(C(=O)OCC)c(C)nc1C`, 96.9% (inactive).

For `CC(=O)N1N=C(c2cccc(Nc3ccncc3)c2)CC1c1ccccc1` (stereo not given), the growth is 78.9% (inactive). To `Cc1ccc(Nc2cc(N)nc(N)n2)cc1Cl` belongs 98.7% (inactive). Consider `COc1cc(NC(N)=NCCC(C)(C)c2ccc(C(F)(F)F)cc2)ncc1C#N`, for which the growth is -34.6% (active).

Take `CNC(=O)NCC1OC(n2cnc3c(NC(=O)Nc4ccccc4)ncnc32)C(O[Si](C)(C)C(C)(C)C)C1O[Si](C)(C)C(C)(C)C` (stereo not given): the growth was 23.5% (inactive). In the case of `COc1ccc2nc(NCCCNCCO)c3sc4ccc(F)cc4c(=O)c3c2c1` it was 25% (inactive).

For the origin of these results see PubChem BioAssay (NCI).
